The text below walks through data of ChEMBL document CHEMBL1157539, “Thousands of chemical starting points for antimalarial lead identification” (Nature, 2010).

SMILES strings stand for the structures.

Common to all, as to type: functional
Assay [1] concerns Plasmodium falciparum. The assay can be described thus: GSK_TCMDC: Inhibition of Plasmodium falciparum 3D7 in whole red blood cells, using parasite LDH activity as an index of growth. Test compounds present at 2uM.
Assay [2] has as its system Plasmodium falciparum. Nature of the assay: GSK_TCMDC: Inhibition of Plasmodium falciparum Dd2 in whole red blood cells, using parasite LDH activity as an index of growth. Test compounds present at 2uM.
Assay [3] deals with HepG2. Nature of the assay: GSK_TCMDC: Percent inhibition of human HepG2 cell line. Test compounds present at 10uM.

By Inhibition is commonly meant the relative decrease from the control value, in per cent. As for `COc1cc2c(cc1C(F)(F)F)N(C(=O)Nc1cc(F)c(F)c(-c3cccnc3)c1)CC2`, the Inhibition in assay [1] was 90%; in assay [2] it was 15%; in assay [3], 20%.
Consider `CC(CN1CCN(C)CC1)C(=O)Nc1ccc(-c2cccc(-c3nc4ccccc4[nH]3)c2)cc1` (stereo unspecified), for which the Inhibition in assay [1] was 94%; in assay [2], 81%; in assay [3], 4%.
On to `Cl.c1ccc2c(NCCCCCCNc3ccnc4ccccc34)ccnc2c1`, for which the values for the Inhibition in assay [1], in assay [2] and in assay [3] were 100%, 12% and 43%, respectively.
On to `CCc1ccc(C2CCN(CCCCNC(=O)c3ccc(NC(=O)c4ccc(Cl)cc4)cc3)CC2)cc1`, for which the Inhibition in assay [1] is on record as 100%; in assay [2] it was 63%; in assay [3], 15%.
For `CCCNC[C@@H](O)[C@H](Cc1ccccc1)NC(=O)c1cc(NCC)cc(N2CCCCS2(=O)=O)c1.Cl`, the Inhibition in assay [1] stood at 97%; in assay [2] it was 74%; in assay [3] it was 0%.
On to `COc1ccc2nc(C)cc(N/N=C/c3ccc([N+](=O)[O-])o3)c2c1`, for which the Inhibition in assay [1] was 100%; in assay [2] it was 100%; in assay [3], 18%.
For `Cc1cccc2nc(-c3ccc(-c4cccc(CNCCNC(=O)c5ccnn5C)c4)cc3)[nH]c12.O=C(O)C(F)(F)F`, the values for the Inhibition in assay [1], in assay [2] and in assay [3] were 100%, 92% and 17%, respectively.
In the case of `Cc1cc(N(C)C)nc(Nc2ccc(NC(=O)c3ccccc3Cl)cc2)n1`, the Inhibition turned out to be 88% in assay [1], 31% in assay [2] and 3% in assay [3].
For `CN(C)CCNC(=O)[C@H](CC1CCCCC1)NC(=O)c1ccc(O)c(-c2ccc(Cl)c(Cl)c2)c1`, the Inhibition is 98% in assay [1], 97% in assay [2] and 0% in assay [3].
As to `N#CCCn1nc(-c2ccc(Cl)cc2)c2c(c1=O)CCCC2`, the Inhibition in assay [1] was found to be 94%; in assay [2] it was 32%; in assay [3] it was 0%.
The matching figures for `Nc1ccc(-c2ccc(NC(=O)Nc3cc(C(F)(F)F)ccc3F)cc2)cn1`: 99%, 39% and 0%.
On to `COCCNCc1cccc(-c2ccc3c(Nc4ccc(Oc5ccccc5)cc4)ccnc3c2)c1`, for which the Inhibition in assay [1] was 100%; in assay [2] it was 99%; in assay [3], 25%.
With `Cl.O=C(NC1CCC(CCN2Cc3cccc(C(F)(F)F)c3C2)CC1)c1cccc(-c2cccnc2)c1` (stereo unspecified), the Inhibition in assay [1] was 100%; in assay [2], 67%; in assay [3], 26%.
For `CCc1c[nH]c2c(N3CCCC3=O)cc(C(=O)N[C@@H](Cc3ccccc3)[C@H](O)CNC(C)(C)c3cccc(OC)c3)cc12`, the results for the Inhibition in assay [1], in assay [2] and in assay [3] were 93%, 98% and 0%, respectively.
On to `Cl.Oc1cc(Nc2ccnc3ccc(I)cc23)c(F)cc1Cl`, for which the Inhibition was 95% in assay [1], 13% in assay [2] and 20% in assay [3].
Regarding `Cl.O=C(c1ccc(Cl)c(Cl)c1)N1CCc2c([nH]c3ccccc23)C1CN1CCCC1` (stereo unspecified), the values for the Inhibition in assay [1], in assay [2] and in assay [3] were 94%, 16% and 83%, respectively.
The matching figures for `Brc1cc(Br)c2c(c1)C(NCCCNc1nc3ncccc3[nH]1)CCN2.O=C(O)CCC(=O)O` (stereo unspecified): 99%, 83% and 5%.
Regarding `COc1c(C)cc(I)cc1CNCCCNc1cc(=O)c2ccccc2[nH]1`, the Inhibition in assay [1] worked out at 84%; in assay [2], 0%; in assay [3] it was 0%.
`CN(C)CCOc1ccc2c(c1)OC(C)(C)C=C2c1cccc2ccccc12.Cl`: the Inhibition in assay [1] is listed as 95%; in assay [2] it was 48%; in assay [3], 66%.
For the compound `CS(=O)(=O)CCNCc1cccc(-c2ccc3c(Nc4cc(O)c(Cl)cc4F)ccnc3c2)c1`, the Inhibition came to 100% in assay [1], 100% in assay [2] and 9% in assay [3].
`Cc1cccc2nc(-c3ccc(-c4cccc(CNCC5CCCO5)c4)cc3)[nH]c12.O=C(O)C(F)(F)F` (stereo unspecified): the Inhibition was 100% in assay [1], 50% in assay [2] and 18% in assay [3].
Take `CCCCOc1cc(C)nc2ccc(NC(=O)COCC(=O)Nc3ccc4nc(C)cc(OCCCC)c4c3)cc12`: the Inhibition was found to be 90% in assay [1], 28% in assay [2] and 0% in assay [3].
On to `CCOC(=O)c1cn(CC)c2cc(N3CCCCCC3)c(F)cc2c1=O`, for which the Inhibition in assay [1] stood at 94%; in assay [2] it was 89%; in assay [3], 0%.
With `COc1ccc2nccc([C@@H](O)CN3CCC(NCc4cc5oc(=O)n(C)c5cc4F)CC3)c2c1.O=C(O)C(=O)O`, the values for the Inhibition in assay [1], in assay [2] and in assay [3] were 99%, 72% and 0%, respectively.
On to `Cn1nc(-c2ccc(NC(=O)Nc3cc(C(F)(F)F)cc(C(F)(F)F)c3)c(F)c2)c2cnc(NCCN3CCOCC3)nc21.O=C(O)C(F)(F)F`, for which the results for the Inhibition in assay [1], in assay [2] and in assay [3] were 94%, 37% and 43%, respectively.
Take `CC(=O)c1ccc(NC(=O)C2c3ccccc3C(=O)N(CC(C)C)C2c2cccs2)cc1` (stereo unspecified): the Inhibition is 99% in assay [1], 51% in assay [2] and 13% in assay [3].
Take `Nc1cccc(CNCc2ccc(-c3ccc(-c4nc5cc(C(F)(F)F)ccc5[nH]4)s3)cc2)c1.O=C(O)C(F)(F)F`: the Inhibition in assay [1] was 100%; in assay [2], 98%; in assay [3], 28%.
As for `CC(C)Cn1cc(C2CCN(CCN3CCC(CNC(=O)c4ccc(NC(=O)c5cc(Cl)cc(Cl)c5)cc4)CC3)CC2)c2ccccc21`, the Inhibition in assay [1] is given as 91%; in assay [2], 96%; in assay [3], 53%.
For `COc1ccc(-c2csc3nc(C)nc(Cl)c23)cc1OC` the same measures were 97%, 95% and 0%.
Turning to `CCc1c(C(=O)NC2CCC(N3CCC(c4ccccc4C)CC3)CC2)[nH]c2ccc(OC)cc12` (stereo unspecified), the Inhibition came out at 100% in assay [1], 100% in assay [2] and 78% in assay [3].
For the compound `COc1cc(NC(=O)N2CCOC(CCN3CCC4(CCc5ccccc54)CC3)(c3ccc(Cl)c(Cl)c3)C2)cc(OC)c1` (stereo unspecified), the results for the Inhibition in assay [1], in assay [2] and in assay [3] were 87%, 50% and 29%, respectively.
Turning to `CN(/N=C/C=C/c1ccc(Cl)cc1)c1nc(NCCc2ccc(O)cc2)nc(N2CCNCC2)n1`, the Inhibition in assay [1] was 92%; in assay [2], 69%; in assay [3] it was 14%.
